# PubChem BioAssay
# Active and inactive are the calls of the source. How the calls were made is not given here. Starred links: 1 amine or outer side, 2 acyl side, 3 side chain; linkers in the order of their positions; H or OH if unused. Positions of bridges follow the written chain, without caps; N, C: chain ends. Non-standard residues stand in square brackets, D forms with d. Residues, ends and D or L forms follow the SMILES beside them. ξ: configuration not given here. *: point of attachment. ΔAla(E,3-NHCONH2) = NC(=O)N/C=C(/N)C(=O)O; X1 = NC1=NCCC(C(N[*:1])C(=O)[*:2])N1; Octanoyl(6-Me) = CCC(C)CCCCC(=O)*; ξβ3hOrn = NCCCC(N)CC(=O)*; Dab = NCC[CH](N)C(=O)O; Dap = NC[CH](N)C(=O)O
# System: Aerobactin synthetase IucA (Klebsiella pneumoniae hvKP1)
# Assay: IucA enzyme inhibition, primary screen, biochemical, Spectrum library (AID 1346200);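 further: 100% = wells without compound and 0% = wells lacking enzyme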
# Conditions: malachite green pyrophosphate, A620, at 8 µM, stronger effect = lower value
row,SMILES,activity remaining
1,C=C1c2c(Cl)ccc(O)c2C(O)=C2C(=O)[C@]3(O)C(O)=C(C(N)=O)C(=O)[C@@H](N(C)C)[C@@H]3[C@@H](O)[C@H]12,109% (inactive)
2,COc1ccc(-c2oc3c(CC=C(C)C)c(O[C@@H]4O[C@H](CO)[C@@H](O)[C@H](O)[C@H]4O)cc(O)c3c(=O)c2O[C@@H]2O[C@@H](C)[C@H](O)[C@@H](O)[C@H]2O)cc1,121% (inactive)
3,Cc1cc(OC(=O)c2c(C)cc(O)cc2O)cc(O)c1C(=O)O,115% (inactive)
4,CC(C)=CCC/C(C)=C/CC/C(C)=C/CC/C(C)=C/CC/C(C)=C/CC/C(C)=C/CC/C(C)=C/CC/C(C)=C/CC/C(C)=C/CO,105% (inactive)
5,CC(=O)NC1SCCC1=O (stereo not given),112% (inactive)
6,CC(C)c1c(O)ccc2c1CCC1C(C)(C)CCC[C@]21C (stereo not given in full),116% (inactive)
7,COc1ccccc1OCCNCC(O)COc1cccc2[nH]c3ccccc3c12 (stereo not given),120% (inactive)
8,COc1cc(OC)c2c(=O)c(OC)c(-c3ccc(OC)c(OC)c3)oc2c1,120% (inactive)
9,COC(=O)C[C@@H]1C2(C)C(=O)[C@@H](CC3C2CC[C@]2(C)C3CC(=O)O[C@H]2c2ccoc2)[C@H](OC(C)=O)C1(C)C (stereo not given in full),109% (inactive)
10,Nc1nc2ncc(CNc3ccc(C(=O)N[C@@H](CCC(=O)O)C(=O)O)cc3)nc2c(=O)[nH]1,91.3% (inactive)
11,C=CC(C1=CC(=O)C=CC1=O)c1ccccc1 (stereo not given),119% (inactive)
12,C/C=C(/C)C(=O)O[C@@H]1[C@H](OC(C)=O)[C@@]2(CO)C(CC1(C)C)C1=CCC3[C@@]4(C)CC[C@H](O[C@@H]5O[C@H](C(=O)O)[C@@H](O[C@@H]6O[C@H](CO)[C@@H](O)[C@H](O)[C@H]6O)[C@H](O)[C@H]5O[C@@H]5O[C@H](CO)[C@@H](O)[C@H](O)[C@H]5O)[C@](C)(CO)C4CC[C@@]3(C)[C@]1(C)C[C@H]2O (stereo not given in full),119% (inactive)
13,COc1ccc(-c2coc3cc(O)ccc3c2=O)c(O)c1O,114% (inactive)
14,CON=C1C[C@]2(C[C@@H]3C[C@@H](C/C=C(\C)C[C@@H](C)/C=C/C=C4\CO[C@@H]5[C@H](O)C(C)=C[C@@H](C(=O)O3)[C@]45O)O2)O[C@H](/C(C)=C/C(C)C)[C@H]1C,93.8% (inactive)
15,COc1ccc(-c2cc(=O)c3c(O)c(OC)c(OC)c(OC)c3o2)cc1,93% (inactive)
16,Nc1nc(=S)c2[nH]cnc2[nH]1,121% (inactive)
17,CC(C)(C)CC(C)(C)c1ccc(OCCOCC[N+](C)(C)Cc2ccccc2)cc1,113% (inactive)
18,CC(=O)OC1CCC2C3CCc4cc(O)ccc4C3CCC12C (stereo not given),123% (inactive)
19,"NCCCC(N)CC(=O)NCC1NC(=O)C(CO)NC(=O)C(N)CNC(=O)C(C2CCN=C(N)N2)NC(=O)/C(=C\NC(N)=O)NC1=O (stereo not drawn) (H-[Dap]S[Dap](ξβ3hOrn)[ΔAla(E,3-NHCONH2)][X1]; lactam 1-C; configuration not given here)",101% (inactive)
20,OCCN1C[C@@H](O)[C@@H](O)C(O)C1CO (stereo not given in full),114% (inactive)
21,COC(=O)N/N=C/c1c[n+]([O-])c2ccccc2[n+]1[O-],109% (inactive)
22,CC[C@@]1(O)C(=O)OCc2c1cc1n(c2=O)Cc2cc3cc(O)ccc3nc2-1,117% (inactive)
23,C#C[C@]1(O)CCC2C3CCC4=CC(=O)CC[C@@H]4C3CC[C@@]21CC (stereo not given in full),123% (inactive)
24,O=C(O)CC(O)(CC(=O)O)C(=O)O,123% (inactive)
25,C[C@]12CCC3c4ccc(OS(=O)(=O)O)cc4CCC3C1CC[C@H]2O (stereo not given in full),102% (inactive)
26,O=c1c(O)c(-c2ccccc2)oc2cc(O)ccc12,100% (inactive)
27,CC1=CC(=O)CC(C)(C)C1(O)/C=C/C(C)=C\C(=O)O (stereo not given),117% (inactive)
28,C[N+](C)(C)C[C@H](O)CC(=O)[O-],100% (inactive)
29,COc1cccc(/C=C/C(=O)O)c1C(C)C,122% (inactive)
30,CCC(C)CCCCC(=O)NC(CCN)C(=O)NC(C(=O)NC(CCN)C(=O)NC1CCNC(=O)C(C(C)O)NC(=O)C(CCN)NC(=O)C(CCN)NC(=O)C(CC(C)C)NC(=O)C(Cc2ccccc2)NC(=O)C(CCN)NC1=O)C(C)O (stereo not given) ({Octanoyl(6-Me)}-[Dab]T[Dab][Dab][Dab]FL[Dab][Dab]T; lactam 4-C; configuration not given here),121% (inactive)
